Among the data in PubChem BioAssay (NCI) are growth inhibition values, retold here.

The panel holds about 79,000 compounds, 15% with a hit somewhere; the sample as a whole holds those more often. A number with no mark means an inactive call. Calls of active or inactive are those of the source. Cut-off read from the data, not from the text of the source: active = growth inhibition above about 70%; inactive = the rest. Where a SMILES comes first, the peptide text is derived from it. Bridges are numbered along the chain shown (N, C = ends). [ ]: non-standard residue; d: D form. The star is where a group is joined. Myristoyl = CCCCCCCCCCCCCC(=O)*; PhAc = O=C(Cc1ccccc1)*

This assay is described as follows: NCI Yeast Anticancer Drug Screen. Data for the mlh1 rad18 strain (AID 175). To be noted: S. cerevisiae mlh1 rad18 strain growth inhibition; at 50.0 µM; active compounds read high. The gist of the method:
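Genetically defined yeast (DNA repair-deficient) exposed to compounds; growth inhibition determined relative to vehicle.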
As for `O=C1NC(=NC2CCCCC2)C2(CCN(CCCC3(c4ccc(F)cc4)OCCO3)CC2)N1c1ccccc1`, the growth inhibition was -1.45%. Under `Cc1ccc(/C=C/C(=O)c2c([O-])on[n+]2-c2ccccc2)cc1` stands -4.8%. For `CC(C)(C)NC(=O)c1cccc(C(=O)NC(C)(C)C)n1`, the growth inhibition was -16.4%.

Turning to `C=CCC(C(=C)C)(C(=O)OCC)C(=O)OCC`, the growth inhibition was -31.9%. In the case of `CC(=O)OCC(=O)C1(O)C(C)CC2C3CCC4CC(=O)CCC4(C)C3=CCC21C` (centres undefined) it was 23.8%; in that of `CS(=O)(=O)OCCn1cnc2nc(NC(=O)c3ccccc3)[nH]c(=O)c21`, -24.6%. With `OCc1nnn2c1CCC2`, the growth inhibition was -6.25%.

`O=S(=O)(c1ccccc1)N1CCCN(S(=O)(=O)c2ccccc2)CC1`: the growth inhibition was 0.7%. For `CSc1cccc(NC(=O)/C=C/C(=O)O)c1`, the growth inhibition was -0.9%. As for `CCCCCCCCCCCCCC(=O)NCC(=O)NC(CO)C(=O)NC(CO)C(=O)NC(CCCCN)C(=O)NC(CO)C(=O)NC(CCCCN)C(=O)N1CCCC1C(=O)NC(CCCCN)C(=O)NC(CC(=O)O)C(N)=O` (centres undefined) (Myristoyl-GSSKSKPKD-NH2; configuration not given here), the growth inhibition is 14%.

Take `COc1ccc(C2OC(C)C(C)O2)cc1` (centres undefined): the growth inhibition is -8%.

Consider `O=C(O)c1ccc(C(=O)c2ccccc2C(=O)O)cc1C(=O)O`, for which the growth inhibition is -24.8%. In the case of `O=C(Cc1ccccc1)N[C@@H]1COC(=O)[C@@H]2CCCN2C(=O)[C@@H]2CCCN2C1=O` (PhAc-[dS]-Pro-Pro; ester 1-C) it was -8.95%; in that of `c1ccc(Cc2nnc3n2CCC(c2ccccc2)S3)cc1` (centres undefined), -0.25%; in that of `N#CC1CC2c3ccccc3C1([N+](=O)[O-])c1ccccc12` (centres undefined), 70.7% (active). In the case of `COc1ccc(S(=O)Cc2cc(OC)c(OC)c(OC)c2)cc1` (centres undefined) it was -23.7%; in that of `CC(C)(C)NC(=S)N/N=C/c1ccccn1`, 89.7% (active); in that of `c1ccc(C(c2ccccc2)[n+]2ccccc2)cc1`, -6.25%. Under `COc1ccc2[nH]cc(C=O)c2c1` stands 3.5%; under `CSc1nc(N)n2nc(C)cc2n1`, -3.8%; under `O=C(O)c1c(Br)c(Br)c(Br)c(Br)c1C(=O)Nc1ccccc1F`, 12.4%. Consider `CCOC(=O)C(/C=N/C(=S)Nc1c(C)cccc1C)=C(/O)c1ccccc1`, for which the growth inhibition is -33.4%. In the case of `Cc1ccc(NC(=O)CSc2nnc(Cc3ccccc3)o2)cc1` it was -25.6%; in that of `CC(=O)Nc1ccc(Cc2ccc3[nH]c(=O)cc(C)c3c2)cc1`, 12.9%.
